{"source": "PubChem BioAssay AID686978", "about": "(National Center for Advancing Translational Sciences (NCATS), 2013)", "note": "Screen size: about 420,000 compounds; about 64,000 (15%) were called active. About 27% were inconclusive and are not listed. Calls come from the whole dose curve; as a rule, active = well fitted inhibition curve with a large enough effect; inconclusive = small, poorly fitted or top-dose-only effect; inactive = flat fitted curve, though single readings scatter. Only a sample is shown. A call without a number means that no potency is given here. Potency is the fitted concentration of half-maximal effect."}
{"test": "qHTS for Inhibitors of human tyrosyl-DNA phosphodiesterase 1 (TDP1): qHTS in cells in absence of CPT; note: nearly all actives have a fitted effect of over 55% in size", "settings": "DT40 Tdp1-/- hTDP1 cells, no CPT, ATP luminescence, 48 h; activity change, negative = growth inhibition: at 46.2 µM (top of the series)", "method_in_brief": "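Chicken DT40 Tdp1-/- cells stably complemented with human TDP1 were seeded at 400 cells/well with DMSO in place of 20 nM camptothecin. After compound pinning, cells grew at least 48 hr at 37 °C; viability read by CellTiter-Glo luminescence.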"}
{"smiles": "O=C1C=C(c2cccc(Cl)c2)C[C@@H](c2ccc(F)cc2)C1", "Potency": "inactive"}
{"smiles": "Cc1cccc(N=C2NC(=O)/C(=C/c3cn(C)c4ccccc34)S2)c1", "Potency": "16.4 µM (active)"}
{"smiles": "FC(F)(F)c1ccccc1-c1nc(-n2ccnc2)c2ccccc2n1", "Potency": "inactive"}
{"smiles": "CC(C)Oc1ccc(CN2CCC(n3nccc3NC(=O)c3cccnc3)CC2)cc1", "Potency": "inactive"}
{"smiles": "COc1cccc(C(=O)NC2=NC(c3ccc(N(C)C)cc3)CC(=O)N2)c1", "note": "(stereo not given)", "Potency": "inactive"}
{"smiles": "CCCCCCCCCCCCCCCC(=O)OC/C=C(C)/C=C/C=C(C)/C=C/C1=C(C)CCCC1(C)C", "Potency": "inactive"}
{"smiles": "CCc1nc2c(=O)[nH]cnc2o1", "Potency": "inactive"}
{"smiles": "Cc1ccc(C(=O)NNc2ncnc3ccccc23)cc1", "Potency": "inactive"}
{"smiles": "CCCOc1ccc(NC(=O)C2CCCNC2=O)cc1", "note": "(stereo not given)", "Potency": "inactive"}
{"smiles": "CC(C)(C)NCc1cc(Br)ccc1OC1CCCC1", "Potency": "16.4 µM (active)"}
{"smiles": "O=C(c1ccc(Cl)c(Cl)c1)N1CCCC1", "Potency": "inactive"}
{"smiles": "CC1CCN(C(=S)c2cccc(O)c2)CC1", "Potency": "inactive"}
{"smiles": "CCN1C(=O)C(=O)N(CC(=O)Nc2cc(C)ccc2C)C1=O", "Potency": "inactive"}
{"smiles": "CCOC(=O)N1CCN(Cc2nc3cc(NC(C)=O)ccc3n2C)CC1", "Potency": "inactive"}
{"smiles": "COCCCNC(=O)Cn1c(=O)n(Cc2ccccc2Cl)c(=O)c2cc(OC)c(OC)cc21", "Potency": "inactive"}
{"smiles": "O=C(CN1CCCCC1)Nc1ccccc1C(=O)NC1CC1", "Potency": "inactive"}
{"smiles": "O=[N+]([O-])c1ccc(N2CCOCC2)cc1", "Potency": "inactive"}
{"smiles": "CC(NC(=O)c1ccco1)c1ccc2c(c1)OCO2", "note": "(stereo not given)", "Potency": "inactive"}
{"smiles": "COc1ccccc1C(=O)NC(=S)Nc1ccc(N2CCOCC2)cc1", "Potency": "0.206 µM (active)"}
{"smiles": "O=C(c1ccc(Cl)cc1)c1cnc(Nc2ccccc2)s1", "Potency": "inactive"}
{"smiles": "COCCn1c(CN2CCC(Cc3ccccc3)CC2)nc2c1c(=O)n(C)c(=O)n2C", "Potency": "7.31 µM (active)"}
{"smiles": "CCc1ccccc1N(C)C(=O)C1CCCN(c2ncnc3onc(-c4ccc(F)cc4)c23)C1", "note": "(stereo not given)", "Potency": "11.6 µM (active)"}
{"smiles": "CC1(C(=O)NS(=O)(=O)c2cccc(OC(F)F)c2)CCN1C(=O)C1CC1", "note": "(stereo not given)", "Potency": "inactive"}
{"smiles": "COc1ccc(C(=O)Nc2ccc(N3CCC(C)CC3)cc2)cc1Br", "Potency": "inactive"}
{"smiles": "COc1cc(F)ccc1-c1cc(C(=O)NCC2CCCCC2)[nH]n1", "Potency": "inactive"}
{"smiles": "O=C(COc1ccc(Cl)cc1[N+](=O)[O-])N1CCCCC1", "Potency": "inactive"}
{"smiles": "CCOC(=O)N1CCN(C(=O)COc2ccc(Br)cc2)CC1", "Potency": "inactive"}
{"smiles": "COc1ccc(-n2nnnc2-c2nc3ccccc3s2)cc1", "Potency": "inactive"}
{"smiles": "COc1cccc(NC(=O)CSc2nnc(-c3cccnc3)o2)c1", "Potency": "inactive"}
{"smiles": "C/C(=N\\NC(=O)c1cccnc1)c1ccc(-n2ccnc2)cc1", "Potency": "inactive"}
{"smiles": "O=C(O)c1ccccc1N=N/C(=N/Nc1cc(S(=O)(=O)O)ccc1O)c1ccccc1", "Potency": "inactive"}
{"smiles": "Cc1ccc(OCc2n[nH]c(=S)n2-c2ccccc2)cc1", "Potency": "inactive"}
{"smiles": "O=C(Nc1cccnc1Cl)c1cc(-c2cccc(Cl)c2)on1", "Potency": "inactive"}
{"smiles": "CS(=O)(=O)N(CC(=O)N1CCOCC1)c1ccc2c3c(cccc13)CC2", "Potency": "inactive"}
{"smiles": "Cc1cccc(CC2(O)C(=O)Nc3ccccc32)n1", "note": "(stereo not given)", "Potency": "inactive"}
{"smiles": "Cc1ccc(Sc2ccc(NC(=O)c3ccc(F)cc3)cc2C#N)cc1", "Potency": "11.6 µM (active)"}
{"smiles": "O=C(CSc1nncn1-c1cccnc1)N1CCOCC1", "Potency": "inactive"}
{"smiles": "C/C=C/C=C/C(=O)O", "Potency": "inactive"}
{"smiles": "Cc1noc(C)c1NC(=O)Nc1ccc2c(c1)C(=O)N([C@H](C)CO)C[C@H](C)[C@@H](CN(C)S(=O)(=O)c1cn(C)cn1)O2", "Potency": "inactive"}
{"smiles": "O=C(NNS(=O)(=O)c1ccccc1C(F)(F)F)c1cc2ncc(C(F)(F)F)cc2s1", "Potency": "inactive"}
{"smiles": "CCOc1ccc(-n2cnc3c(=O)[nH]c(N)nc32)cc1", "Potency": "inactive"}
{"smiles": "CCCCn1nnnc1C1(C)CCC(=O)N1Cc1ccc(OC)c(OC)c1", "note": "(stereo not given)", "Potency": "inactive"}
{"smiles": "O=C(Nc1c2c(nn1-c1cccc(Cl)c1)CS(=O)(=O)C2)c1cccs1", "Potency": "inactive"}
{"smiles": "O=C(CN1CCN(S(=O)(=O)c2cc(Cl)ccc2Cl)CC1)c1ccc(O)c(O)c1", "Potency": "2.59 µM (active)"}
{"smiles": "O=C(CCc1ccccc1)Nc1cccc(-c2nnc(-c3ccco3)o2)c1", "Potency": "16.4 µM (active)"}
{"smiles": "O=C1c2ccccc2C(=O)c2c1cccc2N1CCN(Cc2ccccc2)CC1", "Potency": "18.4 µM (active)"}
{"smiles": "O=C(COC(=O)c1cccs1)NCc1cccs1", "Potency": "inactive"}
{"smiles": "CCN1CCN(c2ncnc3c2cnn3-c2ccc(C)c(C)c2)CC1", "Potency": "18.4 µM (active)"}
{"smiles": "O=C(O)c1ccc(NN=CC2=C(N3CCOCC3)/C(=C/c3ccccc3)CC2)cc1", "Potency": "3.26 µM (active)"}
{"smiles": "C=CCOc1cccc(CNn2cn[nH]c2=S)c1", "Potency": "inactive"}
{"smiles": "COc1ccc(-n2c(-c3ccc(OC)c(OC)c3)n[nH]c2=S)cc1", "Potency": "inactive"}
{"smiles": "CCCC(CCC(=O)OC)(C(=O)OCC)c1csc(N)n1", "note": "(stereo not given)", "Potency": "inactive"}
{"smiles": "Cc1ccc(C2NC(=S)NC3=C2N2CCC3CC2)cc1", "note": "(stereo not given)", "Potency": "inactive"}
{"smiles": "O=C(/C=C/c1c(Cl)cccc1Cl)NCc1ccccc1", "Potency": "inactive"}
{"smiles": "O=C(Nc1ccc2c(c1)OCCO2)C1CCCC1", "Potency": "inactive"}
{"smiles": "COc1ccc(-n2c(C)nc3c(cnn3-c3ccc(F)cc3)c2=O)cc1", "Potency": "16.4 µM (active)"}
{"smiles": "O=C(O)CCCC(=O)Nc1ccc(Oc2cccc(C(F)(F)F)c2)nc1", "Potency": "inactive"}
{"smiles": "COc1ccc(CCn2ccc(O)c(Cc3ccc(Cl)cc3Cl)c2=O)cc1OC", "Potency": "inactive"}
{"smiles": "N#Cc1cccc(-c2nc3cnc(N4CCNCC4)nc3n(C3CC3)c2=O)c1", "Potency": "3.66 µM (active)"}
{"smiles": "COc1ccc(-c2c(-c3cc(OC)cc(OC)c3)n(C)c3ccc(-c4ccn[nH]4)cc23)cc1", "Potency": "25.9 µM (active)"}
{"smiles": "CSCCC(NS(=O)(=O)c1ccc(C)cc1)C(=O)NCCc1c[nH]c2ccccc12", "note": "(stereo not given)", "Potency": "inactive"}
{"smiles": "O=C(C[n+]1ccccc1)N/N=C/c1ccc(O)cc1", "Potency": "inactive"}
{"smiles": "O=C(CSc1nc2[nH]ncc2c(=O)[nH]1)Nc1ccc(F)cc1", "Potency": "inactive"}
{"smiles": "O=C(CCCl)Nc1ccc(S(=O)(=O)NCc2ccco2)cc1", "Potency": "inactive"}
{"smiles": "CCNC(=O)c1cc2n(n1)CCCN(Cc1ccc(C)cc1)C2=O", "Potency": "inactive"}
{"smiles": "O=C(NCCc1ccccc1)c1c[nH]c2ccc(F)cc2c1=O", "Potency": "inactive"}
{"smiles": "CCOc1ccc(-c2cn(S(=O)(=O)c3cccc4nsnc34)nc2N)cc1", "Potency": "inactive"}
{"smiles": "Cc1ccc(S(=O)(=O)CCC(=O)OCC(=O)N(C)Cc2ccccc2)cc1", "Potency": "inactive"}
{"smiles": "COc1cccc(N(CC(=O)NCCSc2ccccn2)S(C)(=O)=O)c1", "Potency": "inactive"}
{"smiles": "COc1cccc2cc(C(=O)N3CCN(C(=O)c4ccccc4)CC3)c(=O)oc12", "Potency": "inactive"}
{"smiles": "CCn1c2ccccc2c2cc(NC(=O)CNC)ccc21", "Potency": "inactive"}
{"smiles": "Cc1ccc(NC(=O)CSc2nc3c([nH]c4ccccc43)c(=O)n2-c2ccccc2)c(C)c1", "Potency": "16.4 µM (active)"}
{"smiles": "CCOC(=O)c1csc(CCNC(=O)c2oc3c(Cl)cc(C)cc3c2C)n1", "Potency": "20.6 µM (active)"}
{"smiles": "CSc1nc2nc(-c3cccc(C(F)(F)F)c3)ccn2n1", "Potency": "inactive"}
{"smiles": "CCN(CC)Cc1nc2sc(C)c(C)c2c(=O)[nH]1", "Potency": "inactive"}
{"smiles": "O=C(CNS(=O)(=O)c1cccc(C(F)(F)F)c1)Nc1ccccc1F", "Potency": "inactive"}
{"smiles": "Cc1cccc(NC(=O)C(C)SCc2ccccc2)c1", "note": "(stereo not given)", "Potency": "inactive"}
{"smiles": "Cc1ccccc1-n1c(SCC(=O)Nc2cccc3ccccc23)nc(O)cc1=O", "Potency": "inactive"}
{"smiles": "NC(=O)CSc1nnc(NC(=O)c2ccc(Br)o2)s1", "Potency": "inactive"}
{"smiles": "CN1CCCC1CCO[C@@](C)(c1ccccc1)c1ccc(Cl)cc1", "note": "(stereo not given in full)", "Potency": "14.6 µM (active)"}
{"smiles": "CCOc1cccc(-n2nnnc2-c2ccc(OC)cc2)c1", "Potency": "2.91 µM (active)"}
{"smiles": "Cc1cc(C)n(-c2ccc(NC(=O)C3CCCCN3C(=O)c3cccs3)cc2)n1", "note": "(stereo not given)", "Potency": "inactive"}
{"smiles": "Cc1ccc(N(C(=O)C(F)(F)F)C(C(=O)NC2CCCCC2)c2ccncc2)cc1C", "note": "(stereo not given)", "Potency": "18.4 µM (active)"}
{"smiles": "CCOc1ccc(NC(=O)CCC(=O)NNC(=O)NC2CCCCC2)cc1", "Potency": "inactive"}
{"smiles": "Cc1cccc(NC(=O)c2ccc([N+](=O)[O-])o2)c1", "Potency": "9.2 µM (active)"}
{"smiles": "O=S(=O)(c1ccc(Cl)s1)N1CCC2(CC1)OCCO2", "Potency": "inactive"}
{"smiles": "CCN(CC)c1ccc(/C=N/NC(=O)CNC(=O)c2cccnc2)cc1", "Potency": "inactive"}
{"smiles": "CCCc1ccc(OCC(O)CN2CCN(CCO)CC2)cc1", "note": "(stereo not given)", "Potency": "inactive"}
{"smiles": "COc1ccc2c(c1)CCc1cnc(-n3ncc(C(=O)NCCN4CCOCC4)c3C)nc1-2", "Potency": "inactive"}
{"smiles": "CC(=O)Cc1nsc(NC(=O)c2ccc(COc3ccc(C)cc3)o2)n1", "Potency": "inactive"}
{"smiles": "Cc1ccc(SCCN2C(=O)NC(C)(C)C2=O)cc1", "Potency": "inactive"}
{"smiles": "CCOc1ccc2oc(C(=O)N(CC)CC(=O)Nc3ccc(NC(C)=O)cc3)c(C)c2c1", "Potency": "inactive"}
{"smiles": "Cc1cc(C)c2c(Cn3ccnc3)cc(=O)oc2c1", "Potency": "inactive"}
{"smiles": "CC(=O)c1c(C)[nH]c(C(=O)OCC(=O)Nc2sc3c(c2C#N)CCCC3)c1C", "Potency": "16.4 µM (active)"}
{"smiles": "Cn1c(NN)nc2sc3c(c2c1=O)CCC3", "Potency": "29.1 µM (active)"}
{"smiles": "CC1(C)CN(CCc2ccccc2)C(=O)[C@H]1CC(=O)Nc1ccc(Br)cc1", "Potency": "inactive"}
{"smiles": "Cc1ccc(CC2CC(=O)N(c3nc(C)cc(C)n3)C2=O)cc1", "note": "(stereo not given)", "Potency": "inactive"}
{"smiles": "Cc1cc[n+](-c2[nH]c(=O)sc2/C=N/NC(=O)c2ccccc2[O-])cc1C", "Potency": "inactive"}
{"smiles": "COC(=O)Nc1ncc(CN2C(=O)c3ccccc3C2=O)s1", "Potency": "inactive"}
{"smiles": "Cc1ccc(N=Nc2c(C)[nH]n(-c3ccccc3)c2=O)cc1", "Potency": "inactive"}
{"smiles": "COc1ccc(/C(O)=C2/C(=O)C(=O)N(c3nc(C)c(C)s3)C2c2ccco2)cc1", "note": "(stereo not given)", "Potency": "inactive"}
{"smiles": "Cc1nn(CC(=O)Nc2ccc(C#N)cc2)c(C)c1[N+](=O)[O-]", "Potency": "inactive"}
{"smiles": "CCc1nnc(NC(=O)c2ccco2)s1", "Potency": "inactive"}
{"smiles": "Cc1nn(-c2ccccc2)c(Cl)c1/C=C/C(=O)c1ccc(O)cc1", "Potency": "16.4 µM (active)"}
{"smiles": "COc1ccccc1C(=O)NNC(=O)c1ccc(NC(=O)c2ccccc2)cc1", "Potency": "inactive"}
